# Measured values reported in PubChem BioAssay (NCATS).
# Where “and” joins values, the source holds several entries; their conditions need not be identical. Identical values can stand only once. Unmarked numbers belong to inactive results. The rule behind the calls is not given here.
# Molecular target: Nuclear receptor subfamily 1 group I member 2 (Rattus norvegicus) (UniProt Q9R1A7)
# Experiment: qHTS assay for small molecule activators of the rat pregnane X receptor (rPXR) signaling pathway (AID 651751); note: 0% is about no effect
# Conditions: rPXR reporter cells, luciferase (One-Glo), 24 h
# Sequence of Nuclear receptor subfamily 1 group I member 2 (Rattus norvegicus) (Q9R1A7 whole entry, looked up): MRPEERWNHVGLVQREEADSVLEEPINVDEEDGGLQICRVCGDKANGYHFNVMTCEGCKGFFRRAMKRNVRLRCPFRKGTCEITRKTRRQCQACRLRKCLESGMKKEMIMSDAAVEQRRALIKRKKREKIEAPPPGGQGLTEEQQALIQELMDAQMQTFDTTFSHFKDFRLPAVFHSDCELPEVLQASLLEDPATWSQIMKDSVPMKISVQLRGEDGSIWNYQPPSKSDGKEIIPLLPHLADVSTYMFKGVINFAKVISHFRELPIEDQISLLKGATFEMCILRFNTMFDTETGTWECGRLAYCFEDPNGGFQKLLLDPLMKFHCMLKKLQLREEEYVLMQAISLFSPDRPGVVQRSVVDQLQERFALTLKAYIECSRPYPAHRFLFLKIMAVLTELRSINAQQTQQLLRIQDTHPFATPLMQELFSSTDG
row,Structure (SMILES),max response
1,O=C(OCc1ccccc1)c1ccc(O)cc1,2.15%
2,N[C@@H](Cc1cc(I)c(Oc2ccc(O)c(I)c2)c(I)c1)C(=O)O,-4.55%
3,C[C@H]1O[C@@H](O[C@H]2[C@@H](O)C[C@H](O[C@H]3[C@@H](O)C[C@H](O[C@H]4CC[C@@]5(C)[C@H](CC[C@@H]6[C@@H]5C[C@@H](O)[C@]5(C)[C@@H](C7=CC(=O)OC7)CC[C@]65O)C4)O[C@@H]3C)O[C@@H]2C)C[C@H](O)[C@@H]1O,-0.0646% and -4.92%
4,Oc1ccc(/C=C/c2cc(O)cc(O)c2)cc1,-2.85% and -10.8%
